Hits are enriched below; roughly 0.81% of the tested compounds scored in any of these assays.
COUP-TFII inh: NR2F2 transcriptional activity inhibitors, primary screen, cell-based, luciferase reporter, HEK293T, luminescence | COUP transcription factor 2 (Homo sapiens), P24468 | HEK293T NGFI-A luciferase reporter | inhibition, % at 8.6 µM | 370,000 compounds, 0.7% hits | AID 686940, 2013;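 active means inhibition above a per-plate cutoff, mean inhibition of test wells between control levels plus 3 SD, cut at about 38% in these data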;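 further: cells cotransfected with COUP-TFII expression vector driving the NGFI-A reporter; 0% = median of COUP-TF2 test wells and 100% = reporter-only cells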
NCOA2 inhibitor: inhibition of GAL4-SRC2 driven luciferase reporter, primary screen, SRC2 inhibitor project, cell-based, luminescence; 370,000 compounds, 0.17% hits; inhibition, % at 9 µM; AID 651957, 2012; Nuclear receptor coactivator 2 (Homo sapiens), Q15596; HEK293 GAL4-SRC2 luciferase reporter;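 active means inhibition above the mean inhibition of all tested compounds plus 3 SD, set per campaign, cut at about 52% in these data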;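 further: 0% = DMSO treated cells and 100% = cells given Gossypol at 36 µM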
LRH-1 inv ag: LRH-1 (NR5A2) inverse agonists, primary screen, cell-based, luminescence, HEK293T, StAR-luciferase reporter | Nuclear receptor subfamily 5 group A member 2 (Homo sapiens), O00482 | inhibition, % at 3.6 µM | 360,000 compounds, 0.13% hits | LRH-1 transfected, 24 h;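 active means inhibition above the mean inhibition of all tested compounds plus 3 SD, cut at about 73% in these data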;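 further: 0% = DMSO wells and 100% = reporter-only cells lacking LRH-1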
SRC3 inh: SRC3 coactivator transcriptional activity inhibitors, primary screen, cell-based, luminescence. HEK293 GAL4-SRC3 luciferase reporter. Nuclear receptor coactivator 3 (Homo sapiens), Q9Y6Q9. 360,000 compounds, 0.17% hits. inhibition, % at 3.6 µM;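 active means inhibition above a per-campaign cutoff, the mean of all compounds plus 3 SD, cut at about 60% in these data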;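 further: 0% = DMSO-treated cells and 100% = gossypol-treated cells at 36 µM; higher means less SRC3-driven luciferase light from the GAL4 reporter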
NCOA1 inh: SRC1 coactivator transcriptional activity inhibitors, primary screen, cell-based, luminescence; inhibition, % at 3.6 µM; AID 588354, 2011; 360,000 compounds, 0.12% hits; HEK293 GAL4-SRC1 luciferase reporter;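 active means inhibition above the campaign mean plus 3 SD, with each screening campaign given its own cutoff, cut at about 60% in these data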;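 further: 0% = DMSO treated cells and 100% = gossypol at 36 µM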
Gal4-VP16 ctr: Gal4-VP16 luciferase reporter inhibitors, counter-screen for COUP-TFII antagonist project, cell-based, luminescence, HEK293; shares compounds with COUP-TFII inh; inhibition, % at 8.5 µM; 2,500 compounds, 25% hits; in the data active means inhibition above about 13%
NR2F2 inh conf: NR2F2 transcriptional activity inhibitors, confirmation, cell-based, luciferase reporter, HEK293, triplicate; shares compounds with COUP-TFII inh; AID 687008, 2013; HEK293 NGFI-A luciferase reporter, luminescence; inhibition, % at 8.5 µM; 2,500 compounds, 45% hits;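 active means mean inhibition over three repeats above a set limit taken from the earlier primary screen, cut at about 38% in these data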;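 further: 100% = cells given the luciferase reporter alone without the COUP-TF2 vector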
Starred values were filed as active, the others as inactive; . = no result given; ! = repeats disagree.

SMILES | COUP-TFII inh | NCOA2 inhibitor | LRH-1 inv ag | SRC3 inh | NCOA1 inh | Gal4-VP16 ctr | NR2F2 inh conf
COc1cc(OC)c(N(C)S(=O)(=O)c2cccc(C(=O)OCC(=O)c3c[nH]c4ccccc34)c2)cc1Cl | 62.2* | 31.8 | 15.4 | 16.9 | 15.7 | 5.8 | 53.2*
CC(=O)c1cn(CCOc2ccc(F)cc2)c2ccccc12 | 47.1* | 29.9 | 12.3 | -16.4 | 1.2 | -12.9 | 11.5
Cc1ccc(S(=O)(=O)N2CCCC(C(=O)N3CCCc4ccccc43)C2)cc1 (centres undefined) | -4.7 | -2.8 | -11.4 | 4.5 | 2.3 | . | .
CC(C)CCc1noc(CN(C)CCC2CCOCC2)n1 | 0.7 | 10.0 | 3.1 | 12.1 | -0.7 | . | .
O=C(O)CCC(=O)Nc1ccc(N=Nc2ccccc2)cc1 | . | . | -6.1 | 0.2 | -14.1 | . | .
O=C(CCN1c2ccccc2Sc2ccccc21)OCC(=O)N1CCN(C(=O)c2ccco2)CC1 | -15.1 | -2.7 | 13.1 | 18.2 | -7.9 | . | .
Cc1ccc(-c2csc3ncnc(NCCN4CCOCC4)c23)cc1 | 38.0* | 28.3 | -2.6 | 30.0 | 23.6 | 9.5 | 24.3
CCc1ccc(C(=O)OCC(=O)c2c(N)n(CC(C)C)c(=O)n(C)c2=O)cc1 | 46.9* | 3.9 | 12.1 | 2.4 | 2.1 | 6.9 | 18.9
Cc1ccc(C)c(OCc2cc(C(=O)NC3CCN(Cc4ccccc4)CC3)no2)c1 | 48.0* | 23.6 | 21.6 | 1.5 | -6.2 | 1.2 | 20.7
Cc1cccc[n+]1CCCCCCCCCC[n+]1ccccc1C | 29.9 | 6.9 | 17.4 | 25.8 | 9.2 | . | .
S=C(NCc1ccc(Cl)cc1)NC1CCN(Cc2ccccc2)CC1 | 51.7* | 34.9 | 15.0 | 23.2 | -23.5 | 6.3 | 19.4
C[C@@H]1Cc2cc(O)c(O)c(O)c2C(=O)O1 | 13.4 | 1.2 | . | . | . | . | .
CCOC(=O)c1cnc2c(OC)cccc2c1N1CC(C)CC(C)C1 (centres undefined) | 39.6* | -0.9 | 4.8 | 2.3 | 18.4 | -6.7 | 7.1
COc1ccc(C2=NS(=O)(=O)N(C)C(C(=O)N3CCc4ccccc4C3)=C2)cc1OC | 39.2* | -0.3 | 46.0 | 8.0 | 1.5 | 5.8 | 21.6
COc1ccc(NC(=O)C2Cc3c(-c4ccc(NC(C)=O)cc4)ccnc3O2)cc1OC (centres undefined) | -5.2 | 2.0 | 17.6 | -7.8 | 7.5 | . | .
CC(=O)c1sc(Nc2nc3ccc(F)cc3s2)nc1C | -43.3 | -74.0 | -91.6 | -44.8 | -71.6 | . | .
Cc1cc(C)nc(NC(N)=NCCc2c[nH]c3ccccc23)n1 | 39.6* | 3.2 | 26.6 | 25.0 | 17.1 | -6.4 | 13.2
CC(C)(C)c1ccc(Oc2ccc(NC(=O)C3CC=CCC3C(=O)O)cc2)cc1 (centres undefined) | 90.9* | 78.3* | 50.1 | 18.7 | 4.2 | 15.1* | -0.8
CNC(=O)c1nc[nH]c1C(=O)NC | -21.6 | -43.8 | 12.5 | 2.0 | -22.9 | . | .
Cc1csc2nc(NC(=O)c3ccccc3)sc(=O)c12 | -11.3 | 23.9 | -4.7 | -40.5 | -14.0 | . | .
Cn1c(=O)cc(OCCCC(=O)Nc2cc(-c3cn[nH]c3)ccn2)c2ccccc21 | 54.7* | . | . | . | . | 34.7* | 36.5
COc1cccc(C2=Nn3c(nnc3-c3ccccc3O)SC2)c1 | -8.6 | -3.8 | 11.1 | 12.4 | 6.6 | . | .
CC(=O)c1ccc(OCc2cc(C(=O)N3CCC(c4ccncc4)CC3)no2)cc1 | 15.1 | -4.4 | 13.3 | 16.9 | 1.4 | . | .
Cc1cc(C)c2sc(NC(=O)c3ccc(N4C(=O)CCC4=O)cc3)nc2c1 | 1.9 | 8.8 | 10.8 | 7.0 | -29.6 | . | .
COC(=O)c1ccc2nc(NC(=O)C(C)(C)C)sc2c1 | 66.4* | 21.9 | 18.3 | 36.7 | 25.4 | -75.3 | 35.1
SMILES | COUP-TFII inh | NCOA2 inhibitor | LRH-1 inv ag | SRC3 inh | NCOA1 inh | Gal4-VP16 ctr | NR2F2 inh conf
Cc1cc(C(=O)CSc2nnc(-c3ccccc3)n2-c2ccccc2)c(C)n1-c1ncn[nH]1 | 7.5 | 7.0 | 5.7 | -0.8 | 6.2 | . | .
COc1ccc2cc3[n+](cc2c1O)CCc1cc2c(cc1-3)OCO2 | -3.4 | -7.2 | 0.6 | . | . | . | .
N#Cc1cc(-c2ccccc2)[nH]c1-c1nccc2ccccc12 | 49.8* | 19.9 | 16.6 | 17.4 | -1.7 | -3.9 | 13.3
Cc1nn(C)c(C)c1CN(Cc1nc(CCC(C)C)no1)C(C)C | 66.4* | 18.6 | 48.1 | 19.0 | 19.0 | 2.7 | 62.2*
O=C(Nc1cccc([N+](=O)[O-])c1)c1cc2ccccc2cc1O | 63.5* | -3.6 | -36.6 | -8.3 | -32.5 | -134.6 | 2.4
O=S(=O)(NC1CCCCCC1)c1cccc(Cl)c1 | -5.6 | -8.9 | -3.1 | 4.1 | 16.2 | . | .
NC(=O)[C@@H]1CC2(CC(c3cccc(NC(=O)COc4ccc(Cl)cc4)c3)=NO2)CN1C(=O)COc1ccc(Cl)cc1 (some centres undefined) | 45.2* | 24.2 | -0.2 | 2.4 | 10.4 | -9.0 | 18.9
O=C(C1CCCN(S(=O)(=O)c2ccccc2)C1)N1CCCc2ccccc21 (centres undefined) | 37.5* | 13.4 | 17.1 | -12.3 | 4.6 | -9.7 | 8.2
COc1ccc(NC(=O)CN(Cc2ccccc2)Cc2ccccc2)cc1S(N)(=O)=O | 4.9 | -5.1 | -3.0 | 1.5 | 12.1 | . | .
COc1ccc(NC(=O)C2Cc3c(-c4ccc5c(c4)OCO5)ccnc3O2)cc1OC (centres undefined) | 66.1* | 14.0 | 52.7 | 24.0 | 30.2 | 8.7 | 57.3*
Cc1cc(N2CCN(C(=O)Oc3ccc(-c4ccccc4)cc3)CC2)c2ccccc2n1 | 62.0* | 17.9 | . | . | . | -1.5 | 36.4
CCc1c(C)nc2ncnn2c1NCCc1ccccc1 | 23.6 | -17.2 | 6.3 | 0.1 | 13.7 | . | .
COc1ccccc1CCC(=O)Nc1cccc(S(=O)(=O)N2CCCCCC2)c1 | 13.7 | 2.0 | 7.3 | 16.7 | 30.6 | . | .
COc1ccc(NC(=O)c2cc([N+](=O)[O-])ccc2O)cc1 | 68.9* | 76.3* | 19.9 | 53.3 | 51.1 | 39.4* | 61.1*
CCOC(=O)C1CCN(c2cc(C)nc3ccc(OC)cc23)CC1 | 42.0* | 22.8 | 17.8 | 26.6 | 4.7 | 1.8 | 7.1
COCCNc1nc(NCc2cccc(OC)c2)c2sccc2n1 | 18.9 | -3.0 | 8.4 | -15.8 | -20.6 | . | .
C(=Cc1cccnc1)c1ccncc1 | 6.2 | 10.7 | 5.7 | 11.7 | 21.2 | . | .
COc1ccc(NC(=O)C2CCCN(c3c4c(nc5ncnn35)CCC4)C2)cc1OC (centres undefined) | 12.3 | -4.2 | 5.7 | -3.0 | -30.2 | . | .

Assay outcomes: PubChem, The Scripps Research Institute Molecular Screening Center
